# CYP2C9 inhib: inhibitors of human CYP2C9; P11712; CYP2C9 Supersomes, luciferin-H conversion, luminescence; inhibition, % at 5 µM; 96,000 tested, 20% active; AID 777;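 active means blocking of liver enzyme CYP2C9 beyond about 50% at 5 µM, limit read from the data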
# sEH activator: soluble epoxide hydrolase (human) activation. P34913. purified human sEH enzymatic activity, activator screen. activation, % at 2 µM. 91,000 tested, 0.04% active; in the data active means activation above about 37%
# sEH inhibitor: soluble epoxide hydrolase (human) inhibition; inhibition, % at 2 µM; recombinant human sEH enzymatic activity assay; 91,000 tested, 0.34% active; AID 707; P34913; in the data active means inhibition above about 80%
# CYP2C19 act: cytochrome P450 2C19 (human) activation; recombinant CYP2C19, luciferin-H EGE luminescence; active compounds read high; 0 = fully inhibited enzyme, 1 = untreated enzyme; activation factor at 5 µM; 96,000 tested, under 10 active;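 active means activation factor of at least 2 at 5 µM in the primary screen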;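 further: 0 = wells with 2.5 mM tranylcypromine and 1 = vehicle-only wells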
# Target sequence (P33261 whole entry, looked up): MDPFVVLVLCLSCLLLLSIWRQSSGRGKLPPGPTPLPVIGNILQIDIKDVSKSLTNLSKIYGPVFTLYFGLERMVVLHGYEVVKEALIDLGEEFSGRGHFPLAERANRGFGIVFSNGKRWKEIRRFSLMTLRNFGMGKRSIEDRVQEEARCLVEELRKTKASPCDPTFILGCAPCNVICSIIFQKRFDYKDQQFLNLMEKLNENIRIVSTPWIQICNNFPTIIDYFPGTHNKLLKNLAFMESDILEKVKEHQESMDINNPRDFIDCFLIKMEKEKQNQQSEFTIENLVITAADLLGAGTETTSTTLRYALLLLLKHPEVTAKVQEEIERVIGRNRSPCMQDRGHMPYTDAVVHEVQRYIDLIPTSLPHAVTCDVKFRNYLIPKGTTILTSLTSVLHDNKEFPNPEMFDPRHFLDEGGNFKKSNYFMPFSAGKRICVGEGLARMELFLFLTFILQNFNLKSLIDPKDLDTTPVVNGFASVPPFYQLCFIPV
# CYP2C9 act: increases human cytochrome P450 2C9 activity | P11712 | recombinant CYP2C9, luciferin-H conversion, luminescence; active compounds read high; factor 1 = untreated enzyme, 0 = blocked | activation factor at 5 µM | 96,000 tested, 1.4% active | AID 1024;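 active means activation factor of 2 or more for CYP2C9 at a 5 µM dose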;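 further: 0 = sulfaphenazole-blocked wells and 1 = vehicle-only wells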
# CYP2C19 inh: inhibitors of human CYP2C19. CYP2C19 Supersomes, luciferin-H EGE luminescence, 30 min. 96,000 tested, 21% active. AID 778. inhibition, % at 5 µM;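 active means CYP2C19 inhibition above a set limit at 5 µM in the primary screen, cut at about 50% in these data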;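 further: plate controls were negative control wells for no effect and 2.5 mM tranylcypromine positive control for full effect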
# Active calls of the source: *; . = no result given. Rows were chosen to be rich in hits. Some 27% of all compounds tested hit in one or more screens of this group.
SMILES,CYP2C9 inhib,sEH activator,sEH inhibitor,CYP2C19 act,CYP2C9 act,CYP2C19 inh
c1ccc2nc3c(cc2c1)CCCCCC3,43.7,-8.8,7.5,0.3,0.6,66.0*
Cc1cc(Nc2nnnn2-c2ccccc2)n(-c2ccccc2)n1,23.9,0.4,3.0,0.9,0.8,9.0
O=C(CCc1ccc(S(=O)(=O)NCc2ccccc2)cc1)N1CCN(Cc2ccc3c(c2)OCO3)CC1,64.8*,-1.5,2.7,0.5,0.4,46.9
CN(C)c1ccc(C2NCCS2)cc1 (stereo not drawn),6.9,4.2,-4.5,0.8,0.9,16.9
COCCCNC(=S)NC1CC2CCCC(C1)N2Cc1ccco1 (stereo not drawn),-13.5,5.7,-4.6,1,1.1,3.8
Cc1cc(C)c(NC(=O)COc2ccccc2C(=O)Nc2ccc3c(c2)oc2ccccc23)c(C)c1,96.8*,-3.1,-0.4,0.6,0,37.0
Cc1nn(Cc2ccc([N+](=O)[O-])cc2)c(=O)n1-c1ccc(F)cc1,86.3*,.,.,0.5,0.1,45.5
COc1cc(COCC(O)CN2CCOCC2)cc(OC)c1OC (stereo not drawn),-9.9,4.3,-6.4,0.9,1.1,8.8
O=C(Cn1nc(-c2ccccc2)nc1-c1ccccc1)N1CCOCC1,4.9,9.3,-9.3,0.9,1,8.1
CC1(C)NC(=O)N(CCOCCOc2ccc3ccccc3c2Br)C1=O,-3.6,-4.1,3.9,0.1,1,87.8*
Cc1ccc(S(=O)(=O)/C(C#N)=C/c2c(N3CCOCC3)nc3ccccn3c2=O)cc1,48.9,1.6,-3.1,0.8,0.5,17.2
CC(C)Cc1cc(C(=O)NCc2cccs2)no1,36.5,.,.,0.2,0.6,79.6*
O=c1c2ccccc2nc(SCc2cc(=O)n3ccsc3n2)n1CCCO,38.3,18.0,-20.4,0.8,0.6,24.9
Cc1ccccc1OCc1nnc(SCC(=O)Nc2ccc3nc(SCC(=O)NC(C)(C)C)sc3c2)n1C,75.4*,-22.1,23.8,0.5,0.2,52.6*
O=C(C1CCN(S(=O)(=O)c2cccc3cccnc23)CC1)N1CCCC1,-163.0,-9.9,13.6,0.6,2.6*,35.8
O=c1cc2c(nn1Cc1cccc(Cl)c1)-c1ccccc1CC2,99.5*,-6.0,6.2,0.2,0,84.1*
COc1cccc(/C=N/n2cnc3ccccc32)c1OC,45.8,-4.3,6.8,0.2,0.5,83.1*
O=C(c1cc(S(=O)(=O)N2CCCCC2)ccc1F)N1CCCCC1,16.6,7.9,-11.4,0.9,0.8,12.9
CCC(C)NS(=O)(=O)c1ccc(OCC(=O)N2CCCCC2)cc1 (stereo not drawn),-4.7,-17.1,19.5,1,1,-0.2
O=C(NC1CCCCCC1)C1CCCN1S(=O)(=O)c1cccc2cccnc12 (stereo not drawn),-5.2,1.4,-2.7,0.2,1.1,75.4*
CCOC(=O)N1CCN(c2ccc(Cl)c(Cl)c2)CC1,27.6,7.9,-6.2,0.8,0.7,15.1
Cc1ccc(S(=O)(=O)N2CCOCC2)cc1C(=O)NCc1cn2ccsc2n1,-2.4,-4.2,6.1,1,1,-2.4
Cc1oc(-c2cccc(Cl)c2)nc1CN1CCCC(C(=O)NCc2ccco2)C1 (stereo not drawn),17.8,0.0,1.8,0.9,0.8,14.6
O=C(c1ccc(Cl)cc1)N1CCCC(c2ccccc2)=N1,19.8,10.4,-7.9,0.7,0.8,29.3
COc1cc(-c2nc(S(=O)(=O)c3ccccc3)c(N3CCOCC3)o2)cc(OC)c1OC,89.2*,-14.2,16.2,0.5,0.1,54.7*
SMILES,CYP2C9 inhib,sEH activator,sEH inhibitor,CYP2C19 act,CYP2C9 act,CYP2C19 inh
CCOC(=O)Nc1ccc(NS(=O)(=O)c2ccc(C)cc2)cc1,95.9*,-1.6,3.6,0,0,99.1*
CCCn1c(=O)c(C(=O)Nc2ccccc2C(=O)OCC)c(O)c2ccccc21,2.5,.,.,1.1,1,-7.7
CCc1ccccc1NC1=NCC(=O)N1Cc1ccc(OC)cc1,13.5,6.1,-6.9,0.6,0.9,39.5
O=CN(/C=C1\Sc2ccccc2C1=O)Cc1ccccc1,56.2*,11.3,-13.2,1,0.4,-2.4
Cc1cc(NC(=O)CC(CN(C)S(=O)(=O)c2ccccc2)c2ccccc2)no1 (stereo not drawn),46.2,.,.,0.1,0.5,88.4*
COc1ccccc1N1CCN(C(=O)c2sc3nc(-c4ccc(F)cc4)cn3c2C)CC1,50.4*,.,.,0.8,0.5,15.1

# Bioassay records deposited in PubChem by several laboratories.
